Molecules are shown by their SMILES. Measured potencies and affinities stand elsewhere. Values without a mark were called inactive.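 The calls were made as follows: active = a fitted half-maximal concentration no higher than twice the top valid tested dose, with signal falling as cells die; inconclusive = flat curve between -70% and -30%, or poor fit; inactive = the rest, including signal rising instead of falling.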

The assay can be described thus: viability loss in HeLa cells – cell-based, ATP luminescence, cherry-pick samples, cytotoxicity control, dose response (AID 687004).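 Also: 0% = neutral control median and -100% = staurosporine 10 µM control median.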 Conditions: ATP luminescence (CellTiter-Glo), 48 h; series mostly up to 26 µM; activity change, negative = cytotoxicity: at the top concentration. (In general: ATP-based viability assays read luminescence as a measure of living cells.)
Regarding `Cc1ccc(N(CC(N)=O)S(=O)(=O)c2ccc(F)cc2)cc1`, the “activity change, negative = cytotoxicity” value is 11.1% [at 28.5 µM]. Take `C/C=C/c1ccc2c(c1)O[C@H](CN(C)S(=O)(=O)c1ccccc1)[C@H](C)CN([C@@H](C)CO)S2(=O)=O`: the “activity change, negative = cytotoxicity” value was 12.6%. The figure for `C[C@H]1CCCCO[C@H](CN(C)C(=O)c2ccncc2)[C@@H](C)CN([C@@H](C)CO)C(=O)c2cc(NC(=O)Cc3ccccc3)ccc2O1` is -0.948%; for `CO[C@H](CN(C)Cc1ccc2c(c1)OCO2)[C@@H](C)CN(C(=O)c1ccccc1)[C@@H](C)CO` it is 15.1%. For `C[C@H](CO)N1C[C@H](C)[C@H](CN(C)Cc2cccnc2)Oc2ncc(C#CC3(O)CCCC3)cc2C1=O`, the “activity change, negative = cytotoxicity” value is -1.71%. For the compound `O=C(C[C@H]1C=C[C@H](NC(=O)C2CCC2)[C@@H](CO)O1)NC1CCC1`, the “activity change, negative = cytotoxicity” value is 1.69%.

For `Cc1noc(C)c1S(=O)(=O)Nc1ccc2c(c1)CC(=O)N([C@@H](C)CO)C[C@@H](C)[C@@H](CN(C)S(=O)(=O)c1cccs1)O2`, the “activity change, negative = cytotoxicity” value was 9.08% [at 23.5 µM]. Consider `COc1ccccc1C(=O)Nc1ccc2c(c1)C(=O)N(C)C[C@@H](OC)[C@H](C)CN(C)[C@@H](C)CO2`, for which the “activity change, negative = cytotoxicity” value was 4.7%. Consider `COc1ccccc1C(=O)N1C[C@H]2[C@@H](c3ccccc31)[C@@H](CO)N2C(=O)Cc1ccccc1`, for which the “activity change, negative = cytotoxicity” value is 21%. In the case of `CC(=O)NC[C@H]1[C@@H](c2ccc(C3=CCCC3)cc2)[C@@H](CO)N1C(=O)NC(C)C`, the “activity change, negative = cytotoxicity” value is 8.28%. For the compound `COCC(=O)Nc1ccc2c(c1)OC[C@@H](C)N(C(=O)Cc1cccnc1)C[C@H](C)[C@@H](OC)CN(C)C2=O`, the “activity change, negative = cytotoxicity” value is 3.09%. With `C[C@@H]1CN([C@H](C)CO)C(=O)c2c(c3ccccc3n2C)-c2ccccc2CO[C@H]1CN(C)S(=O)(=O)c1cccs1`, the “activity change, negative = cytotoxicity” value is 11.5%. As to `CNC(=O)C[C@@H]1CC[C@H]2[C@@H](COC[C@H](O)CN2C(=O)Nc2ccc3c(c2)OCO3)O1`, the “activity change, negative = cytotoxicity” value was 1.18%. With `COC(=O)N(C)C[C@H]1OCc2cn(nn2)CCCC(=O)N([C@@H](C)CO)C[C@@H]1C`, the “activity change, negative = cytotoxicity” value was 6.2%. For the compound `CC(=O)NNC(=O)CSc1nnc(-c2ccccc2)c(-c2ccccc2)n1`, the “activity change, negative = cytotoxicity” value was 5.46%. Turning to `CNC[C@@H]1OCCCC[C@H](C)Oc2ccc(NC(=O)Nc3ccc(F)cc3)cc2C(=O)N([C@@H](C)CO)C[C@H]1C`, the “activity change, negative = cytotoxicity” value was 18.8%.

For `CNC[C@H]1Oc2ccc(NC(=O)Cc3cn(C)c4ccccc34)cc2CC(=O)N([C@@H](C)CO)C[C@H]1C`, the “activity change, negative = cytotoxicity” value was 5.24%. The figure for `CCNC(=O)COc1cccc(C(=O)NCc2ccccc2)c1` is 6.99%. Consider `O=C1CCC(C(=O)Nc2ccccc2)N1` (stereo not drawn), for which the “activity change, negative = cytotoxicity” value was 12.7%. Turning to `COc1ccc(C#Cc2ccc3c(c2)O[C@H](CN(C)C(=O)Nc2cccc(OC)c2)[C@H](C)CN([C@@H](C)CO)S3(=O)=O)cc1`, the “activity change, negative = cytotoxicity” value was 0.479%. `C[C@@H]1CN([C@@H](C)CO)C(=O)c2cc(NC(=O)C3CCCCC3)ccc2O[C@@H](C)CCCCO[C@@H]1CN(C)C(=O)NC1CCCCC1`: the “activity change, negative = cytotoxicity” value is 17.1%. As for `C[C@@H]1CN([C@@H](C)CO)C(=O)CCCn2nncc2CO[C@H]1CN(C)Cc1cccc(C(F)(F)F)c1`, the “activity change, negative = cytotoxicity” value was -6.94%. The figure for `CCCC#Cc1ccc2c(c1)O[C@@H](CN(C)C)[C@@H](C)CN([C@@H](C)CO)S2(=O)=O` is 10.2%; for `CCC(=O)N1[C@@H]2c3cccc(=O)n3C[C@H]1[C@H](CO)[C@H]2C(=O)NCc1ccccc1` it is 0.309%; for `C[C@@H]1CCCCO[C@@H](CN(C)S(=O)(=O)c2ccc(F)cc2)[C@@H](C)CN([C@@H](C)CO)C(=O)c2cc(NS(=O)(=O)c3ccc(F)cc3)ccc2O1` it is 5.14%. Consider `C[C@@H]1CN([C@H](C)CO)C(=O)c2cc(-c3ccc(C#N)cc3)cnc2O[C@@H]1CN(C)C(=O)Nc1ccc(F)cc1`, for which the “activity change, negative = cytotoxicity” value was 13.7%. Consider `COc1cccc(S(=O)(=O)N(C)C[C@H]2OCc3cnnn3CCCC(=O)N([C@H](C)CO)C[C@H]2C)c1`, for which the “activity change, negative = cytotoxicity” value was 20.4%. As for `COc1ccccc1-c1ccc2c(c1)O[C@@H](CN(C)C(=O)c1cccnc1)[C@H](C)CN([C@@H](C)CO)S2(=O)=O`, the “activity change, negative = cytotoxicity” value is 7.37%. As for `CN1C(=O)c2cc(NS(=O)(=O)c3cccc(F)c3)ccc2OC[C@H]2O[C@H](CC(=O)O)CC[C@H]21`, the “activity change, negative = cytotoxicity” value was 9.17%. On to `COCCNC(=O)C[C@@H]1CC[C@@H]2[C@H](COC[C@@H](O)CN2S(=O)(=O)c2ccccc2C)O1`, for which the “activity change, negative = cytotoxicity” value was 14.2%.

`COc1cccc(S(=O)(=O)N2C[C@@H](O)COC[C@@H]3O[C@H](CC(=O)N4CCN(C)CC4)CC[C@H]32)c1`: the “activity change, negative = cytotoxicity” value is 12.8%. As for `Cc1cc(C)c(NC(=O)C(C)N2CCCCCC2)c(C)c1` (stereo not drawn), the “activity change, negative = cytotoxicity” value was -3.84%. For `O=C(C[C@H]1C[C@H]2c3cc(NC(=O)C4CCC4)ccc3O[C@H]2[C@@H](CO)O1)NCc1cccc(F)c1`, the “activity change, negative = cytotoxicity” value is 4.01% [at 23.5 µM].

Values taken from PubChem BioAssay.
